Screening results (PubChem BioAssay)
Most compounds without a hit are left out; they make up all but 5.4% or so of the library.
CSC inhib = cancer stem cell inhibition | cancer stem cell-like cells viability, luminescence | inhibition, % at 7.5 µM | 300,000 tested, 1.1% active; in the data active means inhibition above about 75%; inconclusive means no clear call, values can overlap the other calls; tested in HMLE shEcad cells
SKKanGAS inh = blocks kanamycin growth of S. pyogenes SKKanGAS strain. BacTiter-Glo, 6 h. inhibition, % at 7.5 µM. 300,000 tested, 1.3% active;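 active means mean replicate score, as percent of positive control median, at least 50; inconclusive means mean below 50 but one replicate at or above 50; inactive means mean and every replicate below 50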;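 further: strain carries kanamycin resistance gene driven by streptokinase promoter and grows in 40 µg/ml kanamycin; loss of luminescence reflects streptokinase promoter inhibition or plain growth inhibition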
Calb FLC = C. albicans growth modulation with fluconazole | growth inhibition, % (no concentration beside the values) | AID 1979 | 300,000 tested, 0.57% active | C. albicans CaCi-2 (fluconazole-resistant clinical isolate) + fluconazole, Alamar Blue growth, 48 h;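 active means growth inhibition above about 58% in most replicates, limit read from the data, passing the limit was not always enough; inconclusive means exactly half the replicates above a set limit; inactive means most replicates below a set limit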;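 further: all wells also contain fluconazole at 8 µg/ml as a sub-toxic cotreatment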
Mdm2-MdmX inh = human Mdm2/MdmX binding inhibition. O15151+Q00987. SaOS-2 split-luciferase Mdm2/MdmX complementation, luminescence. inhibition, % at 8 µM. 330,000 tested, 3% active;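 active means inhibition of at least 50% at 8 µM in the primary screen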
Target sequence (O15151 whole entry, looked up): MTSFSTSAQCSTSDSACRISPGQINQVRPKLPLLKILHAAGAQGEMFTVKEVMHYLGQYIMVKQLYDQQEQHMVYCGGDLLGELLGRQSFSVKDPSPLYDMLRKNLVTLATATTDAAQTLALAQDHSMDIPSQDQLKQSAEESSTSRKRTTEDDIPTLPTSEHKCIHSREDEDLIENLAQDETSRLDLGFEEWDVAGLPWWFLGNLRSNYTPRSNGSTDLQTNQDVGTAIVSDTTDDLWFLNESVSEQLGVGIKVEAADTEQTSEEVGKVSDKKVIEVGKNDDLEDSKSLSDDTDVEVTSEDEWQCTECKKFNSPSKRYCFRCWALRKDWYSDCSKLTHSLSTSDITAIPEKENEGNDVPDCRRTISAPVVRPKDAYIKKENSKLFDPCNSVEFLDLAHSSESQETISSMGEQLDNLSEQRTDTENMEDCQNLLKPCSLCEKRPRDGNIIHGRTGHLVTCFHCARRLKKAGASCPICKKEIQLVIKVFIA
Target sequence (Q00987 whole entry, looked up): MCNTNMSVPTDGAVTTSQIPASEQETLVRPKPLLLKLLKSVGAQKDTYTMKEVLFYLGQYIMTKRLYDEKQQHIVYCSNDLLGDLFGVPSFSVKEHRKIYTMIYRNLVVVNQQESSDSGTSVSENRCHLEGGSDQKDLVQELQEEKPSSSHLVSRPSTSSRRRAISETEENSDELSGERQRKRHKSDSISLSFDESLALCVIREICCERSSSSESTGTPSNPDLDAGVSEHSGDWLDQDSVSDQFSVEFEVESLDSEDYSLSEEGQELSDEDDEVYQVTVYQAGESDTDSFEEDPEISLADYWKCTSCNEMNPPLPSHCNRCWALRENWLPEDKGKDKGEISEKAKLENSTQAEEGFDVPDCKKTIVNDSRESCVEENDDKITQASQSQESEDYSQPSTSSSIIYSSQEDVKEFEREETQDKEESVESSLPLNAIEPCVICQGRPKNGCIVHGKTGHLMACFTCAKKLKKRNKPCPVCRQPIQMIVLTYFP
MPTP inh = permeability transition pore inhibition. inhibition, % at 10 µM. 360,000 tested, 1.4% active. isolated mouse mitochondria, Ca2+ swelling absorbance, 30 min. AID 602449;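 active means inhibition of 50% or more, scaled per plate between neutral and stimulator controls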
Beta cell apopt = beta cell apoptosis inhibition | protection from apoptosis, % (concentration not given with the values) | INS-1E cytokine-induced death, ATP luminescence, 48 h; percent of positive-control rescue, neutral wells zero | 300,000 tested, 0.8% active;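 active means Every replicate reaches about 75%, or at least half do and their mean reaches it too, limit read from the data; inconclusive means At least half of replicates reach the limit but their mean does not; inactive means Under half of replicates reach the limit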;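 further: higher means more ATP so stronger rescue from cytokine killing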
Mdm2 MdmX conf = human Mdm2/MdmX binding inhibition, confirmed | shares compounds with Mdm2-MdmX inh | luminescent assay | inhibition, % at 8 µM | 10,000 tested, 55% active; in the data active means inhibition above about 40%
FLuc counter = counter-screen for Mdm2/MdmX inhibitors: full-length luciferase; inhibition, % at 8 µM; 6,200 tested, 77% active; shares compounds with Mdm2-MdmX inh; SaOS-2 full-length luciferase counterscreen, luminescence; AID 504607;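 active means mean inhibition at 8 µM reaching about 37%, which flags the compound as non-specific, limit read from the data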;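 further: p53-null SaOS-2 cells with luciferase driven by a doxycycline-inducible promoter; compound on cells about two nights before reading with doxycycline added after day one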
Numbers stand for hits; 0 = inactive; ? = inconclusive; - = not tested or not shown.

SMILES	CSC inhib	SKKanGAS inh	Calb FLC	Mdm2-MdmX inh	MPTP inh	Beta cell apopt	Mdm2 MdmX conf	FLuc counter
Cc1ccc(NC(=O)c2ccc(CN3CCN(C)CC3)cc2)cc1Nc1nccc(-c2cccnc2)n1	0	0	-	0	-	-	-	-
CC(C)C(=O)NC(c1ccccc1)c1cc([N+](=O)[O-])c2cccnc2c1O (stereo unspecified)	147	84	0	81	0	91	72	42
CCOC(=O)C1CCN(S(=O)(=O)c2c(Cl)ccc3nonc23)CC1	0	0	0	100.4	0	0	97.7	0
CC(=NNC(=S)Nc1ccccc1)c1ccccn1	-	-	-	-	0	-	-	-
CCOC(=O)C/C(C)=N/NC(=O)Nc1ccccc1	0	0	0	0	0	0	-	-
O=C(Cc1ccccc1)c1c[nH]c(C(=O)C(Cl)(Cl)Cl)c1	-	0	0	0	0	-	-	-
CN(C)c1cccc(C(=O)N/N=C/c2ccccc2F)c1	0	-	0	0	0	0	-	-
CCOc1ccc(NC(=O)N2CCCC2C(=O)NCc2ccco2)cc1 (stereo unspecified)	0	0	0	0	0	0	-	-
CCOc1cc(CNCCc2ccc(S(N)(=O)=O)cc2)ccc1OCc1ccc(Cl)cc1	0	0	0	100	0	105	68	65
Cc1ccc(-c2csc(NC(=O)c3cccc(S(=O)(=O)N4CCN(C)CC4)c3)n2)cc1	0	0	0	73	0	0	65	39
C=CCNC(=S)N/N=C/c1ccc(-c2ccc(Cl)cc2Cl)o1	0	0	0	0	0	0	-	-
COc1ccc2c(c1)OC[C@H]1[C@H]2N2C(=O)c3cc(OC)c(OC)cc3NC(=O)[C@@]2(C)[C@H]1c1ccccc1	0	-	-	58	0	0	0	-
CC(=O)Oc1ccccc1C1=NN(C(=O)/C=C/c2ccccc2)C(c2ccccc2)C1 (stereo unspecified)	0	?	0	51	0	0	0	-
COc1cc(/C=C2/C(=O)N(C)C(=S)N2C)ccc1OCc1cccc(F)c1	0	0	0	88	0	0	0	-
COc1ccc(C2CN=NC23CCCc2ccccc2C3=O)cc1 (stereo unspecified)	0	0	0	0	0	0	-	-
O=C(NCc1ccccc1)c1c(Cl)nc(Cl)c(Cl)c1Cl	0	0	0	100	0	0	94	53
COc1ccc(/C=C/C(=O)OCC(=O)N2CCCC2)c(OC)c1	0	-	-	0	0	0	-	-
NC(=O)[C@H]1CC2(CC(c3cccc(NC(=O)CC(c4ccccc4)c4ccccc4)c3)=NO2)CN1C(=O)CC(c1ccccc1)c1ccccc1 (stereo partly specified)	0	0	0	68	0	0	52	57
CS(=O)(=O)c1nc([N+](=O)[O-])nn1CCCc1ccccc1	0	0	0	55.2	0	0	0	-
COc1cccc(C2C3=C(N=c4s/c(=C\c5cccc(O)c5)c(=O)n42)c2ccccc2CC3)c1OC (stereo unspecified)	91	?	0	68	0	0	0	-
CCS(=O)(=O)NCC(c1cccnc1)N1CCN(c2ccccc2)CC1 (stereo unspecified)	0	0	0	0	0	0	-	-
COc1cccc(C(=O)NC(C)C(c2cccs2)N2CCN(C)CC2)c1 (stereo unspecified)	-	0	0	0	0	-	-	-
Oc1ccc(/C=N/Nc2ccnc3cc(Cl)ccc23)c(O)c1O	0	0	0	0	0	0	-	-
CC#CC[N+](C)(C)CCCCCCCCCCCC	0	0	101	87	0	104	64	0
C/C(=N\NC(=O)CCCNc1ccccc1)c1ccncc1	-	0	0	0	0	0	-	-
SMILES	CSC inhib	SKKanGAS inh	Calb FLC	Mdm2-MdmX inh	MPTP inh	Beta cell apopt	Mdm2 MdmX conf	FLuc counter
O=C(COc1ccc(S(=O)(=O)N2CCCC2)cc1)N1CCCC1	0	0	0	0	0	0	-	-
CC(C)(C)c1ccc(/C=N/NC(=O)Cc2c[nH]c3ccccc23)cc1	0	0	0	54.7	0	0	0	-
COc1cc2cc(CN(CCc3ccccc3C)C(=S)NCCCN(C)C)c(=O)[nH]c2cc1OC	0	0	0	55	0	0	0	-
CC(C)C(CCNC1CCN(C)CC1)c1ccc(Cl)cc1 (stereo unspecified)	-	0	0	77	0	-	56	54
O=C1CCCCCN1CP(=O)(O)CN1CCCCCC1=O	0	0	0	0	0	0	-	-
O=C1Nc2ccccc2/C1=C/C(=O)c1cccs1	83	0	0	64	0	0	0	-
CS(=O)(=O)c1ccc(Nc2nc(C(N)CCc3ccccc3)cs2)cc1 (stereo unspecified)	-	-	-	-	0	-	-	-
Cc1cc(=O)[nH]c(N=N/C(=N/Nc2ccccc2C)c2ccccc2)n1	0	0	0	69	0	93	82	49
O=C(Nc1nc(-c2ccccc2)cs1)C1CCCN(S(=O)(=O)c2ccccc2)C1 (stereo unspecified)	-	0	0	78	0	-	65	79
CCCN1C/C(=C/c2ccc3c(c2)OCO3)C(=O)/C(=C/c2ccc3c(c2)OCO3)C1	87.4	0	0	98.7	0	0	0	68.5
CCCCC1(Cc2ccc([N+](=O)[O-])cc2)C(=O)N(c2ccccc2)N(c2ccccc2)C1=O	0	0	0	97	0	101	97	47
CCOC(=O)c1cnc(-n2nc(C)cc2C)nc1NC1CCCCC1	0	83	0	86	0	-	92	0
CCOc1ccc(NC(=O)Cn2nnc(C(=O)NCc3ccccc3OC)c2N)cc1	0	0	0	0	0	0	-	-
COc1ccc(Cl)cc1Nc1nc2ccc(C)cc2n2cnnc12	0	0	0	55.1	0	0	0	-
Cc1ccc(C)c(CN2CCC(CNC(=O)Nc3ccc(Br)cc3F)CC2)c1	0	0	0	56	0	0	44	69
Cc1ccc(C(=O)Nc2ccccc2SCC2CSc3nc4ccccc4c(=O)n32)cc1 (stereo unspecified)	0	0	0	70.3	0	0	46.5	55.3
CCCCN1C(=O)C(CC(=O)NCCN2CCOCC2)CC(C(=O)N2CCCCCC2)=C1C (stereo unspecified)	-	-	-	-	0	-	-	-
CCN(CC)CC(=O)Nc1ccc(-c2nc3cc(NC(=O)CN(CC)CC)ccc3o2)cc1	0	0	0	55	0	0	41	74
Cc1oc(/N=C/c2cccc3ccccc23)c(C#N)c1C	0	0	0	0	0	0	-	-
CN(CCCNC(=O)COc1cc(=O)n(C)c2ccccc12)Cc1ccccc1	0	0	0	0	0	0	-	-
